The panel holds about 83,000 compounds, 20% with a hit somewhere; the sample as a whole holds those more often.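 Step 1: grow cells in 96-well plates. Step 2: add test compound at a single concentration. Step 3: incubate 48 h. Step 4: record percent growth.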 Unmarked numbers belong to inactive results. Activity calls are given as the source filed them. Rule for the calls: active = growth percent below 10; inactive = the rest.
Assays:
Experiment in all cases: NCI-60 one-dose screen, 48 h (100 = growth as untreated, 0 = no growth, -100 = all killed)
Conditions in all cases: 10 µM unless noted
NCI-H23 lung = system: NCI-H23 lung
NCI-H226 lung = system: NCI-H226 lung
NCI-H322M lung = system: NCI-H322M lung
HOP-62 NSCLC = system: HOP-62 NSCLC
NCI-H460 lung = system: NCI-H460 lung
HOP-92 NSCLC = system: HOP-92 NSCLC
NCI-H522 lung = system: NCI-H522 lung
A549/ATCC NSCLC = system: A549/ATCC NSCLC
786-0 renal = system: 786-0 renal
COLO 205 colon = system: COLO 205 colon
K-562 leukemia = system: K-562 leukemia
MALME-3M melanoma = system: MALME-3M melanoma
MDA-MB-231 breast = system: MDA-MB-231 breast
RXF 393 renal = system: RXF 393 renal
SF-295 CNS = system: SF-295 CNS
SF-539 CNS = system: SF-539 CNS
UACC-257 melanoma = system: UACC-257 melanoma
M14 melanoma = system: M14 melanoma
SF-268 CNS = system: SF-268 CNS
DU-145 prostate = system: DU-145 prostate

| SMILES | growth (NCI-H23 lung) | growth (NCI-H226 lung) | growth (NCI-H322M lung) | growth (HOP-62 NSCLC) | growth (NCI-H460 lung) | growth (HOP-92 NSCLC) | growth (NCI-H522 lung) | growth (A549/ATCC NSCLC) | growth (786-0 renal) | growth (COLO 205 colon) | growth (K-562 leukemia) | growth (MALME-3M melanoma) | growth (MDA-MB-231 breast) | growth (RXF 393 renal) | growth (SF-295 CNS) | growth (SF-539 CNS) | growth (UACC-257 melanoma) | growth (M14 melanoma) | growth (SF-268 CNS) | growth (DU-145 prostate) |
| --- | --- | --- | --- | --- | --- | --- | --- | --- | --- | --- | --- | --- | --- | --- | --- | --- | --- | --- | --- | --- |
| O=C(O)c1cn(-c2ccccc2)nc1-c1ccc(O)cc1 | 93.9% | 107% | 100% | 92.7% | 94.7% | 85.5% | 78.6% | 92.4% | 97.4% | 109% | 100% | 105% | 95.7% | 108% | 92.8% | 101% | 85.1% | 91.8% | – | – |
| O=c1c2sc3ccccc3c2nnn1-c1ccc(F)c(Cl)c1 | 73% | 34.3% | 49.4% | -15% (active) | 10.4% | -1.07% (active) | 64.5% | 30.3% | 31.9% | 41.9% | 49.7% | 58% | 27.5% | 47.3% | 4.36% (active) | 65.4% | 64.1% | 74.7% | – | – |
| COc1cc(/C=C/C(=O)c2c(C)nc3ccccc3c2C)ccc1OCCCOc1cc2c(cc1OC)C(=O)N1CCC[C@H]1C=N2 | -19.5% (active) | -4.56% (active) | -58.6% (active) | -6.66% (active) | -61% (active) | -45.1% (active) | -56.9% (active) | 2.42% (active) | -47.9% (active) | -85.9% (active) | -10.8% (active) | -37.2% (active) | -35.6% (active) | -83.7% (active) | -47.6% (active) | -87% (active) | -1.91% (active) | -45.2% (active) | -47.9% (active) | – |
| Cc1ccc(NC(=O)c2[nH]c(SCCN(C)C)nc2-c2ccc(F)cc2)cc1Nc1ccc2ncn(C)c(=O)c2c1 | 42.1% | 63.9% | 67% | 58.5% | 56.3% | 38.7% | 69.5% | 40.3% | 72.8% | – | 40.2% | -12.8% (active) | 40.6% | 71.5% | 82.9% | 65% | 22% | 2.94% (active) | 71.1% | 80.1% |
| O=C(CCCCCCc1nc2ccc(Br)cc2[nH]1)NO | -25.6% (active) | 19.3% | 4.52% (active) | 12.5% | -25.6% (active) | -21.7% (active) | -16% (active) | 7.55% (active) | -4.46% (active) | -98.5% (active) | 6.07% (active) | -6.27% (active) | 2.73% (active) | -78.3% (active) | -17.2% (active) | 17.8% | -11% (active) | -16.1% (active) | 11.1% | – |
| COc1ccc(Br)c2ccccc12 | 109% | 106% | 117% | 103% | 114% | 93.9% | 97.9% | 104% | 115% | 120% | 94.3% | 121% | 123% | 109% | 110% | 109% | 100% | 101% | 108% | – |
| COc1ccc(CCN2COc3c([C@@H](C)CCC=C(C)C)ccc(C)c3C2)cc1OC | 39.1% | 82.3% | 88.2% | 73.4% | 34.5% | -1.29% (active) | 64.7% | 74.3% | 52.4% | -92.9% (active) | 13.1% | 48% | 57% | 63.9% | 43.1% | 80.5% | 48.1% | 11.5% | – | – |
| C=CCN(CCOC(=O)c1ccc([N+](=O)[O-])cc1)CCOC(=O)c1ccc([N+](=O)[O-])cc1 | 106% | 94.9% | 91.1% | 91.9% | 115% | 87.1% | 95.3% | 102% | 103% | 112% | 92.3% | 98.8% | 96.2% | 138% | 107% | 110% | 97.8% | 105% | 98% | – |
| CCCCn1c(-c2ccc(F)cc2)nc2cc(OC)c(OC)cc2c1=O | 101% | 93.8% | 78% | -11.2% (active) | 112% | 66.1% | 93.7% | 19.7% | – | 121% | 85.5% | 71.8% | 87.1% | – | – | 101% | -32.2% (active) | 127% | 101% | 111% |
| O=C1/C(=C\c2cccn2C(=O)c2ccccc2)c2ccccc2N1c1c(Cl)cccc1Cl | 75.3% | 70.1% | 93.7% | 99.3% | 94.8% | 81.5% | 70.5% | 77.3% | 94% | – | 17.4% | 82.6% | 74.6% | 71.7% | 97.6% | 79.4% | 90.7% | 76% | 66.9% | 102% |
| CCCCn1cnc(-c2cc(-c3ccccc3)cc(C(F)(F)F)c2)n1 | 98.1% | 95.6% | 99.8% | 99.1% | 99% | 76% | 93.8% | 97.8% | 103% | – | 95.9% | 89.6% | 106% | 99.9% | 102% | 103% | 96.7% | 98% | 104% | 106% |
| CCCOC(=O)C1c2cc3c(cc2CC(C)C1C(=O)OCCC)OCO3 (stereo unspecified) | 85.8% | 94.1% | 80.9% | 95.3% | 103% | 70.3% | 70% | 92.6% | 94.5% | – | 99.6% | 104% | 90% | 93.3% | 83% | 122% | 76.9% | 100% | 106% | 112% |
| CN(C)c1ccc(/C=N/Nc2nnc3n2N=C(c2ccc(Cl)cc2)CS3)cc1 | 102% | 85% | 102% | 104% | 93.4% | 94.5% | 87.5% | 81.3% | 88.1% | – | 79% | 128% | 101% | 69.7% | 101% | 103% | 106% | 100% | 97.8% | 100% |
| C1=C\CCCCN2CC[C@H]3[C@H](CCCC/C=C\CCCN4C[C@@H](CCCCC/1)C[C@@H]3C4)C2 | 79.5% | 110% | 108% | 76.3% | – | 17.6% | 47.8% | 48.9% | 73.2% | -64.3% (active) | -19.5% (active) | 98.9% | 73.9% | -43.3% (active) | 51.3% | 31.3% | 84.7% | 1.72% (active) | 73.8% | 93.9% |
| N#Cc1nc(-c2cccc(Br)c2)cc(-c2ccc(Nc3nc(N4CCCCC4)nc(N4CCCCC4)n3)cc2)c1N | 13% | -73.7% (active) | 63.1% | 18.5% | -21.8% (active) | -69.4% (active) | -64.6% (active) | 21.9% | 6.82% (active) | – | 4.51% (active) | -80.9% (active) | -67.4% (active) | -70.9% (active) | 82.8% | -75.9% (active) | -35.8% (active) | 2.1% (active) | 5.03% (active) | -39% (active) |
| Cc1ccccc1CNc1ncnc2[nH]ncc12 | 109% | 91.9% | 114% | 99.3% | 104% | 64.3% | 47.7% | 91% | 97.3% | – | 46.8% | 114% | 106% | – | 84.3% | 97.6% | 107% | 103% | 95.4% | 103% |
| Cc1cc2nc3c(=O)[nH]c(=O)nc-3n(CC=O)c2cc1C | 108% | 91% | 110% | 106% | 106% | 293% | 107% | 115% | 105% | – | 96% | 112% | 106% | – | 92.2% | 93.6% | 159% | 109% | 99.5% | 116% |
